In the library only some 2.8% were active in any assay of this set; here they are far more common.
ERa SRC1 inh – ER-alpha (human) coactivator binding inhibition; inhibition, % at 25.6 µM; TR-FRET ER-alpha LBD / SRC-1 peptide, estradiol-bound; P03372; 86,000 tested, 1.7% active; in the data active = inhibition above about 50%;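 also: 0% = receptor plus peptide control and 100% = peptide only without receptor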
Target sequence (P03372 whole entry, looked up, the tested form may be a part): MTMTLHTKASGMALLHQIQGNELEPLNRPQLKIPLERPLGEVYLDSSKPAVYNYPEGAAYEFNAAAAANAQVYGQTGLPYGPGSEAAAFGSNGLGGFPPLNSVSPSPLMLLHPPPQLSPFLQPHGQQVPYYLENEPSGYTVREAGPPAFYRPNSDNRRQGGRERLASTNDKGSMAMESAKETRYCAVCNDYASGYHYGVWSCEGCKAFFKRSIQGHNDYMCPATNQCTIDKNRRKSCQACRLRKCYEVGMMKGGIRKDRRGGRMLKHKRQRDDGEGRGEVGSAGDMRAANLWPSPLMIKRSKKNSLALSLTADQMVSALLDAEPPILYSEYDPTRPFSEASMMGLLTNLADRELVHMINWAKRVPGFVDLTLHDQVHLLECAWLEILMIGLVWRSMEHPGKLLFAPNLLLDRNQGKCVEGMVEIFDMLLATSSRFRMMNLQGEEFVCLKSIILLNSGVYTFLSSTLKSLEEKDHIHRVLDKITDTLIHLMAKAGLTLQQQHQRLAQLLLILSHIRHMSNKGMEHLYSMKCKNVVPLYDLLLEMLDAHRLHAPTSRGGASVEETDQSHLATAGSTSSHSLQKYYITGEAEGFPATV
ERa coact pot – enhances coactivator binding to human estrogen receptor alpha; 86,000 tested, 1.3% active; AID 639; TR-FRET ERalpha-LBD/SRC-Cy5 coactivator binding, 2 h; 100 = basal binding, no effect; P03372; coactivator binding (% of control), % at 25.6 µM; in the data active = activity above about 200%;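 also: binding measured in presence of low estradiol as agonist stimulus; 0% = peptide alone without receptor and 100% = receptor with peptide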
MRP-1 activ – MRP-1 activation; H69AR cells + doxorubicin, viability rescue, CellTiter-Glo; viability increase, % at 10 µM; 140,000 tested, 0.61% active;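 active = viability gain under doxorubicin at or above a set limit, the compound median plus 3 SD, cut at about 4.7% in these data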;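 also: MRP-1 overexpressing cells given doxorubicin 25 µM after compound pretreatment; 18-22 h compound pretreatment then 72 h with doxorubicin before readout; 0% = doxorubicin-only wells and 100% = vehicle-treated cells without doxorubicin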
Smad3 FoxH1 inh – Smad3 (human) transcription factor binding inhibition | P84022 | TR-FRET Smad3/Dy647-FoxH1 peptide binding, europium anti-His | inhibition, % at 25 µM | 88,000 tested, 0.29% active;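 active = compounds that reduce the energy-transfer binding signal between the protein and its labelled peptide by more than half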;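 also: 0% = Smad3 plus labelled peptide maximal FRET and 100% = peptide-only background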
ERb SRC1 inh – ER-beta (human) coactivator binding inhibition; Q92731; TR-FRET ER-beta LBD / SRC1-Cy5 peptide binding; receptor agonist-loaded with 1 µM estradiol; inhibition, % at 25.6 µM; 86,000 tested, 1.3% active; AID 633;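 active = compounds whose percent inhibition of the receptor-coactivator binding signal exceeds about 50% in the single-dose screen, limit read from the data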;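 also: 0% = receptor plus peptide wells without compound and 100% = peptide-only wells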
MRP resist rev – compounds reversing MRP-mediated drug resistance; H69AR cells + 2 uM doxorubicin, CellTiter-Glo, 72 h; differential viability (reversal), % at 10 µM; 85,000 tested, 0.04% active; AID 602;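 active = viability drop by adding the cancer drug above about 55%, with treated viability meeting a 40% cutoff, limit read from the data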;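 also: viability without doxorubicin minus viability with 2 µM doxorubicin for each compound; larger differential means the compound sensitizes cells more to doxorubicin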
Active calls of the source: *; . = no result given; [ ] = remark or other dose.

SMILES	ERa SRC1 inh	ERa coact pot	MRP-1 activ	Smad3 FoxH1 inh	ERb SRC1 inh	MRP resist rev
CN(C1CCCCC1)S(=O)(=O)c1ccc(S(=O)(=O)N2CCN(CCC#N)CC2)cc1	-8	113	-1	3	54*	10
Cn1c(SCC(=O)NC2CCCCC2)nnc1-c1cc2cc(Cl)ccc2o1	43	429*[fluorescence artefact?]	0	-118	25	9
CN(C)CCNc1ccccn1	.	.	.	-11	.	.
COc1ccc(Cn2c(=O)[nH]c3cc(C(=O)NCc4ccc5c(c4)OCO5)ccc3c2=O)cc1	51*	131	2	-8	23	16
Cc1cc2ccccc2n1CCNC(=O)Cc1cccc2ccccc12	0	212*	-2	4	5	12
CC1CCCN(Cc2nc3c(c(=O)n(C)c(=O)n3C)n2CCCc2ccccc2)C1 (stereo not given)	-5	128	0	2	3	8
CCOc1ccc(N2CSC3=C(C#N)C(c4ccco4)CC(=O)N3C2)cc1 (stereo not given)	51*	94	-4	10	52*	-11
C[C@@]12CC[C@H]3c4ccc(O)cc4CC[C@@H]3[C@H]1CC[C@H]2OP(=O)(O)O	.	.	.	16	.	.
Cc1ccc2oc(=O)c3cc(C(=O)NCCN4CCc5ccccc5C4)sc3c2c1	.	.	-2	.	.	.
NN(CC(=O)O)CC(=O)O	.	.	.	-4	.	.
COc1ccc(OCC(=O)Nc2cc(-c3nn(C)c(=O)c4ccccc34)ccc2OC)cc1	8	677*[fluorescence artefact?]	-1	-116	2	2
CCOc1ccccc1C(=O)Nc1ccc2nc(N3CCN(c4ncccn4)CC3)cc(C)c2c1	73*	303*[fluorescence artefact?]	.	-17	35	-1
CC(=O)Cc1ccccc1OCC(=O)O	0	134	0	3	-7	16
Clc1cccc(-c2nn3c(-c4cccc(Cl)c4)nnc3s2)c1	20	296*	.	-4	32	9
COc1ccc(OCc2nc3ccc(S(=O)(=O)Nc4ccccc4Cl)cc3[nH]2)cc1	.	.	6.0*	.	.	.
NNC(=O)CNC(c1ccccc1)c1cc(Br)ccc1NC(=O)c1ccc(Br)cc1 (stereo not given)	.	.	0	.	.	.
CCOC(=O)N1CCN(c2cc(NCCC(=O)O)c3c4c(onc24)-c2ccccc2C3=O)CC1	10	51	-4	-8	65*[fluorescence artefact?]	-18
COc1ccc(N(C(=O)Cn2cnc3ccccc32)C(C(=O)NC2CCCCC2)c2ccccc2)cc1 (stereo not given)	.	.	13*	.	.	.
O=C1C(O)CC2c3ccccc3CC3(CCCC3)N12 (stereo not given)	-8	235*	-1	3	-7	-4
CSc1nc(N(C)CCO)c2sc3nc(-c4ccco4)c4c(c3c2n1)CCC4	.	.	-2	.	.	.
Cc1cc(C)c(S(=O)(=O)/N=C2\C=CC(=O)C(Cl)=C2)c(C)c1	70*	82	-1	5	61*	15
COc1cc2ccc([C@H](C)NCC#N)cc2cc1OC	.	.	.	6	.	.
c1ccc(-n2nnnc2-n2cnc3ccccc32)cc1	-9	113	-1	0	-4	-8
CCOCCCNS(=O)(=O)c1ccc(OC)c(Cl)c1Cl	-11	110	-1	-2	-8	1
CCc1ccccc1N1CSC2=C(C#N)C(c3cc(OC)c(OC)cc3OC)CC(=O)N2C1 (stereo not given)	-6	225*[fluorescence artefact?]	-1	16	0	6
SMILES	ERa SRC1 inh	ERa coact pot	MRP-1 activ	Smad3 FoxH1 inh	ERb SRC1 inh	MRP resist rev
CC(C)(C)c1cc(C(c2cccnc2)N2CCN(CCO)CC2)cc(C(C)(C)C)c1O (stereo not given)	15	62	-6	2	15	1
O=C(O)c1c(-c2c3ccc(=O)cc-3oc3cc(O)ccc23)cc2ccccc2c1-c1ccccc1	.	.	.	22	.	.
O=c1c2cc(N3CCOCC3)ccc2[nH]c(=S)n1CCCN1CCCCCC1	75*[fluorescence artefact?]	49	-1	9	50	2
COc1ccc2[nH]c(=O)c(CN(C3CCCCC3)C(c3nnnn3Cc3ccco3)C(C)C)cc2c1 (stereo not given)	46	201*	-5	8	28	5
CCC1=C(C[C@H]2NCCc3ccccc32)C[C@H]2c3cc(OC)c(OC)cc3CCN2C1	.	.	.	5	.	.
Nc1ccc2nc(-c3ccccn3)[nH]c2c1	97*[fluorescence artefact?]	12	-3	1	76*[fluorescence artefact?]	-21
Cc1ccc(NS(=O)(=O)c2cccc(C(=O)Nc3cc(C)on3)c2)cc1	.	.	0	.	.	-23
O=C(NCc1ccc(F)cc1)c1noc2c1CCCC2	-9	118	4.9*	2	-11	3
N=c1c(C(=O)NCc2ccco2)cc2c(=O)n3ccccc3nc2n1Cc1ccccc1	47	72	-5	0	35	-10
Cn1c(Sc2ccc(-c3cccnc3)n2C)ccc1-c1cccnc1	.	.	.	-2	.	.
CCn1nc(C)c(NC(=O)/C=C/c2ccc(OC)c(COc3ccc(Cl)cc3Br)c2)c1C	95*[fluorescence artefact?]	311*[fluorescence artefact?]	7.2*	-4	52*[fluorescence artefact?]	12
CC(=O)c1c(C(C)=O)c(C)n(-c2ccc(C(=O)O)cc2)c1C	5	106	0	-2	20	.
COc1ccc(N2C(=O)CCC2=O)cc1	52*[fluorescence artefact?]	45	-1	-7	43	18
Cc1ccc(/C=C/C(=O)N2CC(C)CC(C)C2)o1 (stereo not given)	.	.	-1	.	.	.
COc1ccc(C)cc1NC(=O)c1cc2c(C)nc3ccccc3c2o1	66*[fluorescence artefact?]	204*[fluorescence artefact?]	.	4	58*[fluorescence artefact?]	2
Cc1ccc2nc(-c3cccc(N)c3)oc2c1	0	88	-1	9	-1	5
COC(=O)c1sc(NC(=O)c2cnccn2)c(C(=O)OC)c1C	52*	119	.	1	-2	-4
CC1CC(C)CN(S(=O)(=O)c2ccc(C(=O)Nc3sccc3C(N)=O)cc2)C1 (stereo not given)	15	253*[fluorescence artefact?]	-3	-7	21	-6
O=C(Cn1c(=O)n(Cc2ccco2)c(=O)c2c3c(sc21)CCCC3)Nc1ccccc1	-9	107	3	3	-12	0
CCn1c(C(=O)N2CCCC(C(=O)NCCCc3ccccc3)C2)cc2sccc21 (stereo not given)	-3	132	3	2	80*[fluorescence artefact?]	-17
CC1(C)C(=O)C2(CCCCC2)C(=O)OC1c1ccc(O)cc1 (stereo not given)	-7	218*	1	-10	-6	-5
CC1CCN(CC[S-])CC1.O.O.[Cl][Pt]	.	.	.	6	.	.
COc1ccc2cc(C(=O)CCC(=O)O)ccc2c1	.	.	.	0	.	.
COCN(C#N)c1nc(OC)nc(OC)n1	10	110	1	-12	55*[fluorescence artefact?]	9
CNC(=O)CSc1nc2c(c(=O)n(C)c(=O)n2C)n1Cc1ccc(C)cc1	15	201*	-2	2	0	7
O=C(CSc1nccc(=O)[nH]1)c1ccccc1Br	-1	96	-1	15	-7	6
Cc1cccc(-n2c(N)cc(=O)nc2SCC(=O)Nc2nnc(C)s2)c1	2	116	5.7*	7	-2	1
O=C1CNCCCN2CCN(CCCNCC(=O)Nc3ccc(cc3)S(=O)(=O)c3ccc(cc3)NC(=O)CNCCCN3CCN(CCCNCC(=O)Nc4ccc(cc4)S(=O)(=O)c4ccc(cc4)N1)CC3)CC2	.	.	.	49	.	.
Cc1cc(Cl)nc(NC(=O)CSc2ccc(Cl)cc2)n1	.	.	.	-8	.	.

Screens: PubChem BioAssay, several laboratories
